Test results from the supplement of paper PMC6555819.

The sequences below were run on VDR:RXRa (NR concentration 270 nM, RXRa partner concentration 90 nM) (assay: PBM binding z-score (relative to random genomic background probes); higher = stronger binding; sequences stand for … in GC…GCGATTGACAGCGTAGAATGAAGG).
Method: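 Protein-binding microarray (Agilent 4x180K custom design, double-stranded 60-nt probes: 5' GC cap, 34-nt variable region, 24-nt constant primer region; full probe sequence given). Purified or IVT nuclear receptor:RXRα heterodimers (3:1 NR:RXRα, mostly 270:90 nM) or homodimers were incubated for 1 h in PBS with 2% milk and no ligand, then detected with Alexa488 antibodies. Fluorescence from o1-orientation probes (~5 replicates averaged) was converted to z-scores against 500 random hg19 background probes. Variable regions are seed direct-repeat (DR0–DR5) sites, all their single-nucleotide variants and half-site ablations.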
Work on CCAGACAGGTGAGAAGGTAACCCAGCCTCGATTA yielded a PBM binding z-score of -0.04.
In the case of GCTTGTAGATCAAGGTTAATAAAGACTAAGCTAA, the PBM binding z-score is reported as -0.00898.
With CCAGACAGGTGAAAGGGAACTCAGTCTGGTACGC the PBM binding z-score was -0.152.
For TCATATAGGTAAAAGATGAAAGTCGGTGTGGTAA, the PBM binding z-score was 0.912.
For CCTACTGGGCCATTCAGGGGTCATTGATCATATG, the PBM binding z-score was 4.82.
TAGCCTAGGTCATTCAGTGGCCAGTATAGAAAGC gave a PBM binding z-score of 2.43.
TCATATAGGTAAAAGGTGGAAGTCGGTGTGGTAA showed a PBM binding z-score of 1.11.
Work on CAAACTAGGTCAAGAGGTCAAAGTCCGCTTCCCG yielded a PBM binding z-score of 6.26.
Work on TCTATTAGTTGAAGGGCAACCGACGAGTCCGTTT yielded a PBM binding z-score of 1.09.
For GGAACGAGGGCAAAGTTGATATCATCTGTCGACG, the PBM binding z-score was 1.34.
CCTATTAGTTGACCATTAGGGCAACCGAAGCTCG gave a PBM binding z-score of 0.563.
CCGAGTAGGTTATGGGTCATTCAGGCAACGGTGA was tested, and the PBM binding z-score was 2.67.
In the case of CCATACGGGTCACGAGGTTATAGCACGACGAGCG, the PBM binding z-score is reported as 5.02.
CCAAGCAGGCCAGGGTCACTCAAGCATTTCGCTT gave a PBM binding z-score of 2.55.
For CAAACTAGGTCACCGGATGGTCAAAGTCCGCATG, the PBM binding z-score was 2.78.
In the case of CTACCAAGGTGAACAATGTCGTTGATTACTATTC, the PBM binding z-score is reported as 1.37.
Work on AGAATGAGGTTGTTAAGATCAGGGAATTGCGGTC yielded a PBM binding z-score of 0.496.
TCTTGTGGATCAAGCAGGTTAAGAAAGCCTGAGT showed a PBM binding z-score of 0.403.
CAGCCCAGGTCAGGGCCAGTATAGGAGGAACGTT gave a PBM binding z-score of 0.803.
For CCGACTGGGGCATAAGTTTACCATAAGCCAGCCC, the PBM binding z-score was -0.462.
In the case of TCATATAGGTAAACGTGAAAGTCGAACGATATGA, the PBM binding z-score is reported as 0.503.
CGAACTAGGTCAGGGACAGTGAATCTCCGCACGC was tested, and the PBM binding z-score was 0.457.
CGAACTAGGTCATCCAGGACATTGAATACATTGA showed a PBM binding z-score of 5.52.
CCTCGGAGGACAACAGGAGGCCAGAGCTGCCAGA showed a PBM binding z-score of -0.504.
AGAATGAGGTTATACGTTGATCAGGGAAGAAAGT was tested, and the PBM binding z-score was 1.39.
CCTACTGGTCCACGAAAGGTCATTGATTCAGTGA was tested, and the PBM binding z-score was 4.24.
With TCTTGTAGATCAAGCAGCTTAAGAAAGCCTGAGT the PBM binding z-score was 0.0668.
With CTCGAAAGGTCGTGCTGAGGTGAGTATACCAAAC the PBM binding z-score was 3.85.
Sequence CCTTACGGGTCACTGACAGGCTATAGCATTTGGA has a PBM binding z-score of 3.07.
With AGAACGAGGGCCATGAGTTGATAGCACGGGTGGC the PBM binding z-score was 0.196.
ACTCGGAGGACAAAGGTCAGAGCAACGCCAGTGA was tested, and the PBM binding z-score was 3.39.
Sequence GCATATAGGTGATACAAGGTGAAAGTCCGATTGT has a PBM binding z-score of 0.445.
GCGACTGGGGGAAAGCAGGTTACCATAAGGTTGG gave a PBM binding z-score of 0.39.
GCATATAGGTAATACAAGGTGAAAGGCCGATTGT showed a PBM binding z-score of 0.402.
CTCGAAAGGTCGGTTAAGGTGAGTATACGGATAA gave a PBM binding z-score of 2.03.
CCTACTGGGCCAAAGGTCACTGATTCCAATGCTC gave a PBM binding z-score of 4.55.
ATAGCAAGGTGATCGTGAGGTCGTTGATACTAAC gave a PBM binding z-score of 2.94.
GCAGACAGGTGAAACGCAGCTAACTCAGGGTGGC was tested, and the PBM binding z-score was -0.847.
With GGAACGAGGGCACAGTTGATAGCATCTGTCGACG the PBM binding z-score was 0.453.
ATCTCTAGGTAACCTAGTTCAGTGAATGCCGAAC gave a PBM binding z-score of 1.96.
